# Measurements: PubChem BioAssay
# Activity calls are given as the source filed them.
# Columns and labels:
# [1] = test system: PRMT1 (protein arginine N-methyltransferase 1); test: PRMT1 binders on small-molecule microarrays, primary screen, biochemical, small-molecule microarray, 635 nm fluorescence (AID 1088); conditions: small-molecule microarray binding, higher = more signal;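 further: binding of Prmt1 protein to compounds spotted on small-molecule microarray slides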
# [2] = yeast growth modulation, basal conditions, primary screen, YJM789 clinical isolate, OD600, 24 h (AID 1089);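 further: growth of clinical yeast isolate S. cerevisiae YJM 789 seeded 1000 cells per well; test concentration not given here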; conditions: S. cerevisiae YJM789 growth, higher = more signal, called active from +8 up or from −8 down
# [3] = fission yeast growth modulation, primary screen, strain 972, OD600, 24 h, no modulator (AID 1090);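 further: basal condition with compound alone and no growth modifier present; test concentration not given here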; conditions: S. pombe 972 growth, higher = more signal, called active from +8 up or from −8 down
# [4] = S. cerevisiae growth modulation with rapamycin, primary screen, strain BY4716, OD600, 96 h (AID 1091); conditions: higher = more signal, called active from +8 up or from −8 down; further: test concentration not given here
# [5] = target: Torsin-1A-interacting protein 2 (Homo sapiens) (UniProt Q8NFQ8); test: LULL1 binders on small-molecule microarray, primary screen, cell lysate, human LULL1 lysate, 635/667 nm fluorescence (AID 1092); conditions: hLULL1 lysate binding, 635 nm fluorescence, higher = more signal;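 further: probe is lysate of COS7 cells overexpressing human LULL1; score merges per-feature 667 nm fluorescence with signal-to-noise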
# Sequence of Torsin-1A-interacting protein 2 (Homo sapiens) (Q8NFQ8 whole entry, looked up): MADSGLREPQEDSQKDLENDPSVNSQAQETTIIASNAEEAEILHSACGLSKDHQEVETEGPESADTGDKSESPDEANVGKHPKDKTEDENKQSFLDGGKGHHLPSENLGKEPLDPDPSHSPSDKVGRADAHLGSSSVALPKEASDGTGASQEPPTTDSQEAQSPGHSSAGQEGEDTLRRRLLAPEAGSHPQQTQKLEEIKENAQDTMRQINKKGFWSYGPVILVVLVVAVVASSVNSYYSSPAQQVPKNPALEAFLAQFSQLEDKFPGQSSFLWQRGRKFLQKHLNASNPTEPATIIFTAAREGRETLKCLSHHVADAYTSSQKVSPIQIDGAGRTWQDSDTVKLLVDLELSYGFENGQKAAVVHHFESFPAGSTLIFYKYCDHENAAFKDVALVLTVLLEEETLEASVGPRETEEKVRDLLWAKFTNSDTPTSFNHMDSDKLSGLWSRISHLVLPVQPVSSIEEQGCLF
# [6] = E. coli growth modulation, two-sided OD650, primary screen, E. coli filamentation project, strain DRC41, 24 h (AID 1093); conditions: OD650, 24 h, higher = more signal, called active from +8 up or from −8 down;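 further: MC1000 strain lacking acrAB efflux and sulA so SOS filamentation is blocked; test concentration not given here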
# [7] = small-molecule microarray binders of probe aLefty2, primary screen, biochemical, biotinylated probe, 635/667 nm fluorescence (AID 1094); conditions: higher = more signal;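 further: score merges spot fluorescence near 667 nm with spot signal-to-noise ratio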
# [8] = test system: Noggin (protein binding on small-molecule microarray); test: Noggin binders on small-molecule microarray, primary screen, biochemical, 635/667 nm fluorescence (AID 1095); conditions: 635 nm fluorescence, higher = more signal;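 further: score merges 667 nm feature fluorescence with signal to noise over triplicate slides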
# [9] = target: Neurogenic locus notch homolog protein 3 (Homo sapiens) (UniProt Q9UM47); test: NOTCH3 binders on small-molecule microarray, primary screen, biochemical, 635/667 nm fluorescence (AID 1096); conditions: NOTCH3 binding, 635 nm fluorescence, higher = more signal
# Sequence of Neurogenic locus notch homolog protein 3 (Homo sapiens) (Q9UM47 whole entry, looked up): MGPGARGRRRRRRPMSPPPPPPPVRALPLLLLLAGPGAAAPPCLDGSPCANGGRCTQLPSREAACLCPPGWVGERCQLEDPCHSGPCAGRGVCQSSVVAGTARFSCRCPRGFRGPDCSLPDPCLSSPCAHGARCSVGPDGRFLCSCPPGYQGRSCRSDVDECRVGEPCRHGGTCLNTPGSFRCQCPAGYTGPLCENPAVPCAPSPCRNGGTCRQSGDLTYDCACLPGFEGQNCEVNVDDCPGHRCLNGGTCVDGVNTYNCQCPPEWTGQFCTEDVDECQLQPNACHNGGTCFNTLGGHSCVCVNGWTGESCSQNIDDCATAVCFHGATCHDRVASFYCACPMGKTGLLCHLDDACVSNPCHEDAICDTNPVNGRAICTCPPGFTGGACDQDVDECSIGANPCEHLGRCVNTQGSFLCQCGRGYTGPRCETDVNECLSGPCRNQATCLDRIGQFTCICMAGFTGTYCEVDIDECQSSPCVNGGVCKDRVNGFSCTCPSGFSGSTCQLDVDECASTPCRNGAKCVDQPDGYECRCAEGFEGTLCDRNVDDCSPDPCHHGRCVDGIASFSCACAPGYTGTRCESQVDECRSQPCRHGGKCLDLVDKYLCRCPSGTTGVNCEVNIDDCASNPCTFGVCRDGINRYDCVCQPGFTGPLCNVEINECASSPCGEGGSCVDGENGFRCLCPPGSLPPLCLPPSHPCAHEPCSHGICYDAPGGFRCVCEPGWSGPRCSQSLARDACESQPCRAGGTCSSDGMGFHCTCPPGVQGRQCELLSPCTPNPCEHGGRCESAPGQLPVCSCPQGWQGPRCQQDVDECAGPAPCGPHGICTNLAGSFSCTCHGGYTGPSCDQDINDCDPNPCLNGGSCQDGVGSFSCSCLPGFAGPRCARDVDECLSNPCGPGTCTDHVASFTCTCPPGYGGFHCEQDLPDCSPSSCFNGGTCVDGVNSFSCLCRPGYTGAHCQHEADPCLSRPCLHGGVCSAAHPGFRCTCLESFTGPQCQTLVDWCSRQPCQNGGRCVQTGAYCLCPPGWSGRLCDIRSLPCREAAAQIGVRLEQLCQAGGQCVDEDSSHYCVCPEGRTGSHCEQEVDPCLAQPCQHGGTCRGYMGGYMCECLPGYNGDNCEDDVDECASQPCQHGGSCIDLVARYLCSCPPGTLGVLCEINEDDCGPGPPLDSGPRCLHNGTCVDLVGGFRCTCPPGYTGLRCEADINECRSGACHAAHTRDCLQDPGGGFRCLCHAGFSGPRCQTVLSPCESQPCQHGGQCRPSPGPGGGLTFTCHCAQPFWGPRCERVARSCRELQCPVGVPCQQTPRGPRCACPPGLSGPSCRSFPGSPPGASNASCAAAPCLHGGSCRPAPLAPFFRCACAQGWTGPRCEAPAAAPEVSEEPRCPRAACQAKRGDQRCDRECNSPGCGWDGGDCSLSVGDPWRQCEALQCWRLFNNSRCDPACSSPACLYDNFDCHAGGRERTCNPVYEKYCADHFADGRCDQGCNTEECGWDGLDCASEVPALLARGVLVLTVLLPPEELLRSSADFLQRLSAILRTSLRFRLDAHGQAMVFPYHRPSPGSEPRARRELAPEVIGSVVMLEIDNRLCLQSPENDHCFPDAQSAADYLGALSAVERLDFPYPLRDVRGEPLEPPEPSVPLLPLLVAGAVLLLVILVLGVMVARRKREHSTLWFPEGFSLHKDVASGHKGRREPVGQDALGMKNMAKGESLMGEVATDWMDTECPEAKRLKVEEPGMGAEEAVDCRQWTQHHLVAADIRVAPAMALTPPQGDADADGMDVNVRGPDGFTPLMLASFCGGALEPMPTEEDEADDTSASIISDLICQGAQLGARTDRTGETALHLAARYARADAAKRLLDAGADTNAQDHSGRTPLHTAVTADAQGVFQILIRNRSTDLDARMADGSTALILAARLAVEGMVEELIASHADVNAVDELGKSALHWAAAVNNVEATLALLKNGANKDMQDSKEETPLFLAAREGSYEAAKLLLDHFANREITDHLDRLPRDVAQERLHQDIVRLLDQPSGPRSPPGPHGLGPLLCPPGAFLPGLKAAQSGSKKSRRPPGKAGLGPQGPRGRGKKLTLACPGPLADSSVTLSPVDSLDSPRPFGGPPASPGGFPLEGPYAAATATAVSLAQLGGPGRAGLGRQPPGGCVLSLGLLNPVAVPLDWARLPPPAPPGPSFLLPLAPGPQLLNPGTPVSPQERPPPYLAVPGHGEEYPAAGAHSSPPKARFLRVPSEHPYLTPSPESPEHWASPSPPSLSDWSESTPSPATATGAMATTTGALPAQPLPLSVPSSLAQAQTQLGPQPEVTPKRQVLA
# [10] = small-molecule microarray binders of probe aEGFR, primary screen, biochemical, biotinylated probe, 635/667 nm fluorescence (AID 1097); conditions: higher = more signal;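 further: probe is a biotinylated anti-EGFR antibody binding compounds printed on slides; score combines fluorescence near 667 nm and signal to noise of each spot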
compound,measurement,setting,value
CC(C)=CCCC(C)=CC(O)C1C=CC2C(=O)N(c3ccccc3)C(=O)C2N1Nc1ccc([N+](=O)[O-])cc1 (stereo not given),composite z-score,[1],1.52
same,z-score,[2],-0.706 (inactive)
same,z-score,[3],-0.589 (inactive)
same,z-score,[4],8.22 (active)
same,composite z-score,[5],3.8
same,z-score,[6],-0.867 (inactive)
same,composite z-score,[7],0.0634
same,composite z-score,[8],-0.14
same,composite z-score,[9],1.12
same,composite z-score,[10],0.0466
O=c1c2ccc(Br)cc2nc(-c2ccccc2)n1Cc1cccc(O)c1,composite z-score,[1],0.529
same,z-score,[2],-1.52 (inactive)
same,z-score,[3],-2.91 (inactive)
same,z-score,[4],-0.511 (inactive)
same,composite z-score,[5],1.86
same,z-score,[6],1.38 (inactive)
same,composite z-score,[7],-0.0614
same,composite z-score,[8],-0.0706
same,composite z-score,[9],0.343
same,composite z-score,[10],-0.0721
NC(=O)NCC#Cc1ccc2c(c1)[C@]1(C(=O)N2)[C@H](c2ccc(OCCO)cc2)N2[C@H](c3ccccc3)[C@H](c3ccccc3)OC(=O)[C@H]2[C@@H]1C(=O)N1CCCCCCC1,composite z-score,[1],1.09
same,z-score,[2],1.57 (inactive)
same,z-score,[3],1.43 (inactive)
same,z-score,[4],3.66 (inactive)
same,composite z-score,[5],3.3
same,z-score,[6],-0.53 (inactive)
same,composite z-score,[7],1.73
same,composite z-score,[8],1.88
same,composite z-score,[9],1.04
same,composite z-score,[10],1.06
NC(=O)[C@H]1[C@@H]2C(=O)O[C@@H](c3ccccc3)[C@@H](c3ccccc3)N2[C@@H](c2ccc(O)cc2)[C@]12C(=O)Nc1ccc(C#CC3(O)CCCCCC3)cc12,composite z-score,[1],1.53
same,z-score,[2],0.46 (inactive)
same,z-score,[3],-1.09 (inactive)
same,z-score,[4],1.33 (inactive)
same,composite z-score,[5],3.22
same,z-score,[6],0.568 (inactive)
same,composite z-score,[7],0.0441
same,composite z-score,[8],1.2
same,composite z-score,[9],1.03
same,composite z-score,[10],0.0955
COC(=O)c1ccc(OC)c(/C=C\CC(CCc2ccccc2)OC(C)=O)c1 (stereo not given),composite z-score,[1],-0.0961
same,z-score,[2],-0.714 (inactive)
same,z-score,[3],-0.645 (inactive)
same,z-score,[4],-0.21 (inactive)
same,composite z-score,[5],0.324
same,z-score,[6],-0.031 (inactive)
same,composite z-score,[7],-0.154
same,composite z-score,[8],-0.358
same,composite z-score,[9],-0.255
same,composite z-score,[10],-0.0899
COc1ccc(C#Cc2ccc3c(c2)[C@]2(C(=O)N3)[C@H](c3ccc(OCCO)cc3)N3[C@H](c4ccccc4)[C@H](c4ccccc4)OC(=O)[C@H]3[C@@H]2C(=O)N2CCN(c3ncccn3)CC2)cc1,composite z-score,[1],0.61
same,z-score,[2],1.86 (inactive)
same,z-score,[3],1.23 (inactive)
same,z-score,[4],4.94 (inactive)
same,composite z-score,[5],1.51
same,z-score,[6],2.6 (inactive)
same,composite z-score,[7],-0.105
same,composite z-score,[8],0.346
same,composite z-score,[9],0.824
same,composite z-score,[10],-0.0928
COCCOC(=O)N1C(=O)[C@@]2(c3cc(C#Cc4ccc(OC)cc4)ccc31)[C@H](c1ccc(OCCO)cc1)N1[C@H](c3ccccc3)[C@H](c3ccccc3)OC(=O)[C@H]1[C@@H]2C(N)=O,composite z-score,[1],1.54
same,z-score,[2],1.37 (inactive)
same,z-score,[3],1.87 (inactive)
same,z-score,[4],5.01 (inactive)
same,composite z-score,[5],1.64
same,z-score,[6],1.37 (inactive)
same,composite z-score,[7],0.172
same,composite z-score,[8],1.45
same,composite z-score,[9],1.02
same,composite z-score,[10],0.0593
O=C1O[C@H](c2ccccc2)[C@H](c2ccccc2)N2[C@H]1[C@@H](C(=O)N1CCCCCCC1)[C@]1(C(=O)Nc3ccccc31)[C@H]2c1ccc(O)cc1,composite z-score,[1],1.55
same,z-score,[2],0.532 (inactive)
same,z-score,[3],0.556 (inactive)
same,z-score,[4],0.874 (inactive)
same,composite z-score,[5],4.82
same,z-score,[6],0.248 (inactive)
same,composite z-score,[7],2.02
same,composite z-score,[8],2.26
same,composite z-score,[9],1.01
same,composite z-score,[10],1.5
C=CC[C@@]1(C(=O)NCCN2CCOCC2)N=C(c2ccc(OCCCO)cc2)O[C@@H]1c1ccccc1,composite z-score,[1],1.54
same,z-score,[2],0.305 (inactive)
same,z-score,[3],0.132 (inactive)
same,z-score,[4],0.33 (inactive)
same,composite z-score,[5],3.01
same,z-score,[6],0.0348 (inactive)
same,composite z-score,[7],0.0634
same,composite z-score,[8],2.08
same,composite z-score,[9],0.625
same,composite z-score,[10],0.0149
Cc1ccc(F)cc1S(=O)(=O)N[C@@H]1CCN(C(=O)c2ccc(OC(C)C)cc2)C1,composite z-score,[1],0.981
same,z-score,[2],-0.654 (inactive)
same,z-score,[3],-0.709 (inactive)
same,z-score,[4],-0.966 (inactive)
same,composite z-score,[5],1.03
same,z-score,[6],0.845 (inactive)
same,composite z-score,[7],0.0563
same,composite z-score,[8],0.805
same,composite z-score,[9],1.13
same,composite z-score,[10],0.0225
C[N+](C)(C)CCCC[C@@H]1NC(=O)[C@@H]2C[C@H](C(=O)NCCCCCNC(=O)CS)[C@H](c3cccc(OCCO)c3)N2C1=O,composite z-score,[1],0.749
same,z-score,[2],0.539 (inactive)
same,z-score,[3],-0.879 (inactive)
same,z-score,[4],0.378 (inactive)
same,composite z-score,[5],0.743
same,z-score,[6],0.906 (inactive)
same,composite z-score,[7],0.115
same,composite z-score,[8],0.505
same,composite z-score,[9],-0.296
same,composite z-score,[10],0.0338
O=C1c2ccccc2[C@](Cc2ccccc2I)(C(=O)NC2CC2)[C@H](c2ccc(CO)cc2)N1Cc1ccccc1Cl,composite z-score,[1],1.36
same,z-score,[2],0.07 (inactive)
same,z-score,[3],0.376 (inactive)
same,z-score,[4],1.57 (inactive)
same,composite z-score,[5],1.91
same,z-score,[6],-1.02 (inactive)
same,composite z-score,[7],0.349
same,composite z-score,[8],1.53
same,composite z-score,[9],0.856
same,composite z-score,[10],0.178
CC(C)C[C@H]1NC(=O)[C@H](C)NC(=O)[C@@]23C(=O)N[C@@H](Cc4ccccc4)C2[C@H](C)[C@@]2(C)O[C@H]2C3/C=C/C/C=C\CNC1=O (stereo not given in full),composite z-score,[1],0.653
same,z-score,[2],-1.14 (inactive)
same,z-score,[3],-1.25 (inactive)
same,z-score,[4],-1.07 (inactive)
same,composite z-score,[5],2.44
same,z-score,[6],-0.847 (inactive)
same,composite z-score,[7],-0.27
same,composite z-score,[8],-0.344
same,composite z-score,[9],0.0715
same,composite z-score,[10],-0.158
C[N+](C)(C)CCCCNC(=O)[C@H]1C[C@H]2C(=O)NCC(=O)N2[C@H]1c1ccc(O)cc1,composite z-score,[1],1.46
same,z-score,[2],-0.826 (inactive)
same,z-score,[3],0.0918 (inactive)
same,z-score,[4],-1.71 (inactive)
same,composite z-score,[5],1.84
same,z-score,[6],0.509 (inactive)
same,composite z-score,[7],0.0823
same,composite z-score,[8],2.01
same,composite z-score,[9],1.04
same,composite z-score,[10],0.154
CC(=O)NCCCC[C@@H]1NC(=O)[C@H]2C[C@@H](C(=O)NCCCCCN)[C@@H](c3cccc(OCCO)c3)N2C1=O,composite z-score,[1],0.907
same,z-score,[2],-1.51 (inactive)
same,z-score,[3],-0.0234 (inactive)
same,z-score,[4],-0.883 (inactive)
same,composite z-score,[5],2.23
same,z-score,[6],1.56 (inactive)
same,composite z-score,[7],-0.097
same,composite z-score,[8],0.559
same,composite z-score,[9],0.275
same,composite z-score,[10],-0.0155
COC(=O)[C@@]1(Cc2ccccc2)[C@H]2c3cc(C(=O)N4CCCC4)n(Cc4ccc(OC(F)(F)F)cc4)c3C[C@H]2CN1C(=O)c1ccccc1,composite z-score,[1],0.325
same,z-score,[2],1.54 (inactive)
same,z-score,[3],1.5 (inactive)
same,z-score,[4],3.42 (inactive)
same,composite z-score,[5],3.29
same,z-score,[6],-1.43 (inactive)
same,composite z-score,[7],0.961
same,composite z-score,[8],0.0283
same,composite z-score,[9],1.04
same,composite z-score,[10],0.647
C=C(COC)C(=O)CC[C@H](OC(=O)c1ccccc1-c1ccccc1C(=O)O)c1ccc(CO)o1,composite z-score,[1],1.56
same,z-score,[2],-1.91 (inactive)
same,z-score,[3],0.436 (inactive)
same,z-score,[4],0.526 (inactive)
same,composite z-score,[5],1.37
same,z-score,[6],0.229 (inactive)
same,composite z-score,[7],-0.216
same,composite z-score,[8],0.757
same,composite z-score,[9],0.391
same,composite z-score,[10],-0.17
O=C1O[C@H](c2ccccc2)[C@H](c2ccccc2)N2[C@H]1[C@@H](C(=O)N1CCCCCCC1)[C@]1(C(=O)Nc3ccc(C#CCCO)cc31)[C@H]2c1ccc(OCCO)cc1,composite z-score,[1],1.56
same,z-score,[2],1.55 (inactive)
same,z-score,[3],-0.0863 (inactive)
same,z-score,[4],3.73 (inactive)
same,composite z-score,[5],5.06
same,z-score,[6],0.669 (inactive)
same,composite z-score,[7],1.6
same,composite z-score,[8],2.36
same,composite z-score,[9],1.01
same,composite z-score,[10],1.28
CC1CC/C=C\[C@H]2OC34C=CCN(c5ccc(Cl)cc5)C(=O)[C@H]3N(C(CO)C(C)C)C(=O)[C@]4(C)C2C(=O)O1 (stereo not given in full),composite z-score,[1],-0.538
same,z-score,[2],1.04 (inactive)
same,z-score,[3],-0.775 (inactive)
same,z-score,[4],-0.439 (inactive)
same,composite z-score,[5],2.25
same,z-score,[6],-0.304 (inactive)
same,composite z-score,[7],-0.166
same,composite z-score,[8],-0.643
same,composite z-score,[9],0.161
same,composite z-score,[10],-0.233
COC(=O)c1c(CC[C@@H](CO)NC(=O)N[C@@H](C)Cn2cc(C3(O)CCCC3)nn2)oc(C(C)=O)c1C(=O)OC,composite z-score,[1],0.913
same,z-score,[2],0.009 (inactive)
same,z-score,[3],-1.03 (inactive)
same,z-score,[4],-0.117 (inactive)
same,composite z-score,[5],2
same,z-score,[6],-0.159 (inactive)
same,composite z-score,[7],-0.0126
same,composite z-score,[8],0.555
same,composite z-score,[9],0.634
same,composite z-score,[10],-0.0237
CCOC(=O)C1=CC[C@@H](c2ccc(N(CC)CC)cc2)N(S(=O)(=O)c2ccc(C)cc2)[C@H]1c1ccc([N+](=O)[O-])cc1,composite z-score,[1],0.554
same,z-score,[2],-0.673 (inactive)
same,z-score,[3],0.0534 (inactive)
same,z-score,[4],2.76 (inactive)
same,composite z-score,[5],2.29
same,z-score,[6],-0.532 (inactive)
same,composite z-score,[7],0.415
same,composite z-score,[8],-0.796
same,composite z-score,[9],0.206
same,composite z-score,[10],-0.0688
